# Experimental data reported in PubChem BioAssay (EPA / NIEHS).
# Records with an inconclusive call do not appear. Active and inactive are the calls of the source. Rule for the calls: active = hit-call score of the fitted dose curve at least 0.9, where 1 is the maximum; inconclusive = response in the unintended direction; inactive = score below 0.9.
# Read-out: ABC Transporter (ABCB1), ABCB1 (gene 5243)
# Assay: CLD_ABCB1_48hr: CellzDirect (CLD) Gene Expression Assay for ABC Transporter (ABCB1) at 48 hours (AID 2283695)
# Method: CLD_48hr is a cell-based, multiplexed-readout assay that uses hepatocyte, a human liver primary cell, with measurements taken at 48 hours after chemical dosing in a 96-well plate.CLD_ABCB1_48hr is one of 16 assay component(s) measured or calculated from the CLD_48hr assay. It is designed to make measurements of mRNA induction, a form of inducible reporter, as detected with chemiluminescence signals by Quantitative Nuclease Protection Assay (qNPA) technology.Data from the assay component CLD_ABCB1_48hr was analyzed at the endpoint, CLD_ABCB1_48hr, in the positive analysis fitting direction relative to DMSO as the negative control and baseline of activity. Using a type of inducible reporter, gain-of-signal activity can be used to understand changes in the reporter gene as they relate to the gene ABCB1. Furthermore, this assay endpoint can be referred to as a primary readout. To generalize the intended target to other relatable targets, this assay endpoint is annotated to the transporter intended target family, where subfamily is ABC transporter.
# Human hepatocyte cultures were treated daily for two consecutive days with fresh dosing solutions containing appropriate concentrations of the 320 ToxCast chemicals (chemical identities were blinded to CellzDirect and other ToxCast collaborators), vehicle control (0.2% DMSO), and positive control inducers as summarized in Table 1. Due to the large number of treatment groups and chemicals examined, the ToxCast chemicals were divided into two groups (spanning two independent cultures of hepatocytes from separate donor preparations (Hu778: ToxCast plates 1 and 2; Hu776: ToxCast plates 3 and 4). Each preparation of human hepatocyte cultures was treated with respective vehicle control, medium only control, set of six positive controls/reference chemicals for the five hepatic receptor pathways, and a subset of eight of the ToxCast chemicals (indoxacarb, pyrithiobac-sodium, norflurazon, cyhalofop-butyl, methomyl, thiram, acetochlor, and propiconazole). These replicate data, coupled with internal replicates designed within the blinded ToxCast chemical library, provided additional data to evaluate interindividual differences between hepatocyte preparations and their potential impact on chemical profiles.Cell morphology and integrity were evaluated using phase-contrast microscopy as an indicator of hepatocyte cell health (Tyson & Green, 1987). Cultures for each treatment group (i.e., media, vehicle [0.2% DMSO], positive control inducers [multiple concentrations], and the ToxCast chemicals [multiple concentrations]) were observed and cell morphology was assessed relative to vehicle control cultures at each harvest time point (0, 6, 24, or 48 h). […] Images were evaluated at the conclusion of the study to assess changes in cell integrity and account for the effects of chemical exposure on uncharacteristic changes in concentration-dependent gene expression profiles. The results from these determinations of apparent cytotoxicity were annotated (yes/no) alongside the corresponding qNPA data for reference.At the conclusion of each treatment period, hepatocyte cultures (96-well) were washed with 1 volume of HBSS, lysed by addition of 25 ul ArrayPlate lysis buffer (HTG, Tucson, AZ), and 70 ul/well of Denaturation Oil, denatured by incubation at 95C for 10 min, and frozen at approximately -70C until analysis by nuclease protection assay (qNPA) (Roberts et al., 2007). For qNPA analysis, cell lysates were thawed at 50C for approximately 30 min, qNPA probes were added, and samples were incubated at 95C for 10 min to begin the detection process by denaturing the target RNA, dissociating the duplexes and secondary structure hybridization. At the conclusion of the hybridization period, S1 nuclease reagent was added to each sample to digest all nonprotected nucleotides at 50C for 60-90 min. […]
row,Structure (SMILES),outcome
1,COCc1cnc(C2=NC(C)(C(C)C)C(=O)N2)c(C(=O)O)c1 (stereo not given),inactive
2,CCN(CC)C(=O)C(C)Oc1cccc2ccccc12 (stereo not given),inactive
3,C=CCOC(=O)C(C)(C)OC(=O)c1cc(-n2c(=O)cc(C(F)(F)F)n(C)c2=O)ccc1Cl,inactive
4,Clc1cccc(C(Cl)(Cl)Cl)n1,inactive
5,CCOc1cc(C(C)(C)C)ccc1C1COC(c2c(F)cccc2F)=N1 (stereo not given),inactive
6,COCC(C)N(C(=O)CCl)c1c(C)csc1C (stereo not given),inactive
7,CCSC(=O)N1CCCCCC1,inactive
8,CC(C)N1C(=O)N(c2ccccc2)CSC1=NC(C)(C)C,inactive
9,CCOP(=S)(OCC)Oc1nc(Cl)n(C(C)C)n1,inactive
10,CC1(C)C(C=C(Cl)Cl)C1C(=O)OC(C#N)c1cccc(Oc2ccccc2)c1 (stereo not given),inactive
11,N#CN=C1SCCN1Cc1ccc(Cl)nc1,inactive
12,Nc1c(Cl)c(F)nc(OCC(=O)O)c1Cl,inactive
13,CSC(=O)c1c(C(F)F)nc(C(F)(F)F)c(C(=O)SC)c1CC(C)C,inactive
14,COP(=S)(OC)Oc1ccc([N+](=O)[O-])c(C)c1,inactive
15,CC(C)C1(C)N=C(c2ncccc2C(=O)O)NC1=O (stereo not given),inactive
16,CO/N=C(/C1=NOCCO1)c1ccccc1Oc1ncnc(Oc2ccccc2Cl)c1F,inactive
17,C=C(C)CN(CC)c1c([N+](=O)[O-])cc(C(F)(F)F)cc1[N+](=O)[O-],inactive
18,CCOc1nc(F)cc2nc(S(=O)(=O)Nc3c(Cl)cccc3Cl)nn12,inactive
19,CCCCC(C#N)(Cn1cncn1)c1ccc(Cl)cc1 (stereo not given),inactive
20,Cc1nc(N(C)C)nc(OC(=O)N(C)C)c1C,inactive

row,Structure (SMILES),outcome
1,COC(=O)c1c(C(F)F)nc(C(F)(F)F)c(C2=NCCS2)c1CC(C)C,inactive
2,CNC(=O)N(C)c1nnc(C(C)(C)C)s1,inactive
3,CCCC(=NOCC)C1=C(O)CC(CC(C)SCC)CC1=O (stereo not given),inactive
4,Cc1ccc(N=CN(C)C=Nc2ccc(C)cc2C)c(C)c1,inactive
5,COC(=O)NS(=O)(=O)c1ccc(N)cc1,inactive
6,OC(c1ccc(Cl)cc1)(c1ccc(Cl)cc1)C(Cl)(Cl)Cl,inactive
7,CS(=O)(=O)c1ccc(C(=O)C2C(=O)CCCC2=O)c([N+](=O)[O-])c1,inactive
8,CC(C)(C)C(=O)C(Oc1ccc(Cl)cc1)n1cncn1 (stereo not given),inactive
9,COc1cc(OC)nc(NC(=O)NS(=O)(=O)c2ncccc2OCC(F)(F)F)n1,inactive
10,CCCCOCN(C(=O)CCl)c1c(CC)cccc1CC,inactive
11,COP(=O)(OC)O/C(C)=C/C(=O)N(C)C,inactive
12,Cn1c(-c2ccccc2)cc(-c2ccccc2)[n+]1C,inactive
13,COCC(=O)N(c1c(C)cccc1C)C(C)C(=O)OC (stereo not given),inactive
14,CC(C)Nc1nc(Cl)nc(NC(C)C)n1,inactive
15,Cc1c(COC(=O)[C@@H]2[C@H](/C=C(\Cl)C(F)(F)F)C2(C)C)cccc1-c1ccccc1,inactive
16,CC1(C)CON(Cc2ccccc2Cl)C1=O,inactive
17,CS(=O)(=O)c1cc(C(F)(F)F)ccc1C(=O)c1cnoc1C1CC1,inactive
18,CC(C)N1C(=O)c2ccccc2NS1(=O)=O,inactive
19,CC1(C)CCC(=Cc2ccc(Cl)cc2)C1(O)Cn1cncn1 (stereo not given),inactive
20,CC1(C)C(C(=O)OC(C#N)c2cccc(Oc3ccccc3)c2)C1(C)C (stereo not given),inactive
